In the supplement of paper PMC10849652:
Of roughly 8,800 targets only a part is listed; those with a hit were picked by preference. About 0.5% of all pairs of compound and target were hits.

Assays:
Experiment in all cases: log2 fold change, soluble protein after heating vs DMSO (PISA); higher = thermal stabilisation; K562 lysate, 10 uM; active = over 0.2 and 3.5 SD of the protein, either way, in both replicates (recomputed)
erlotinib = compound: C#Cc1cccc(Nc2ncnc3cc(OCCOC)c(OCCOC)cc23)c1 [erlotinib]
In short: (§1)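 Dounce homogenisation of K562 pellets in PBS pH 7.4 with 1 mM MgCl2 produced a crude extract, used at 1 mg/mL protein. Exposure to 10 μM compound lasted 30 min, and aliquots were then heated for 3 min across 48°C-58°C, pooled and brought to 0.5% NP-40 at 4°C. The supernatant after 21,000xg for 90 min was quantified by TMTpro 16plex LC-MS/MS with channel sums equalised. Duplicate values are given as log-two fold change in thermal stability relative to solvent controls.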

[1] = compound: C/C(=N\NC(=O)C1=CC(=CC=C1)S(=O)(=O)N2CCOCC2)/C3=C(C=CC(=C3)Cl)O
In short: as §1

[2] = compound: C1=CC(=CC=C1C2=NC3=C(N2)C=C(C=C3)C(=O)N)OC4=CC=C(C=C4)Cl
In short: as §1

[3] = compound: C1=CC2=C(C=CC(=C2)/C=C\3/C(=O)NC(=NCC4=CC=CS4)S3)N=C1
In short: as §1

[4] = compound: C1=CC2=NC=CN=C2C=C1/C=C/3\C(=O)NC(=O)S3
In short: as §1

[5] = compound: C1=CC=C(C=C1)C2=NC(=C(N2)C3=CC=NC=C3)C4=CC(=C(C=C4)Cl)O
In short: as §1

[6] = compound: C1=CC=C2C(=C1)C3=NNC4=CC=CC(=C43)C2=O
In short: as §1

[7] = compound: C1CCN(C1)C(=O)NC2=CC=CC(=C2)NC3=NC=C(C(=N3)NCCC4=CN=CN4)Br
In short: as §1

[8] = compound: C1CN(CCC1(CC2=CC=C(C=C2)Cl)N)C3=NC=NC4=C3C=CN4
In short: as §1

IRAK-1-4 Inhibitor I = compound: C1COCCN1CCN2C3=CC=CC=C3N=C2NC(=O)C4=CC(=CC=C4)[N+](=O)[O-] [IRAK-1-4 Inhibitor I]
In short: as §1

ibrutinib = compound: C=CC(=O)N1CCC[C@@H](n2nc(-c3ccc(Oc4ccccc4)cc3)c3c(N)ncnc32)C1 [ibrutinib]
In short: as §1

[9] = compound: CC(=O)c1cnc2ccc(-c3cc(Cl)c(O)c(Cl)c3)nc2c1N[C@H]1CC[C@H](CN(C)C)CC1
In short: as §1

ralimetinib = compound: CC(C)(C)Cn1c(N)nc2ccc(-c3[nH]c(C(C)(C)C)nc3-c3ccc(F)cc3)nc21 [ralimetinib]
In short: as §1

[10] = compound: CC(C)(O)CC(=O)NCCn1ccc2ncnc(Nc3ccc(Oc4cccc(C(F)(F)F)c4)c(Cl)c3)c21
In short: as §1

[11] = compound: CC(C)C1=C2N=C(C=C(N2N=C1)NCC3=CC=CC=C3)NCCCCCCN
In short: as §1

[12] = compound: CC1=C(C(CC(=O)N1)C2=CC=C(C=C2)C(F)(F)F)C(=O)NC3=C(C=C4C(=C3)C=NN4)F
In short: as §1

[13] = compound: CC1=C(C2=C(C=C1)C(=O)C3=CC=CC=C3N2CCCN)C
In short: as §1

[14] = compound: CC1=C(C=C(C=C1)NC(=O)C2=CC(=CC=C2)C(C)(C)C#N)NC3=CC4=C(C=C3)N=CN(C4=O)C
In short: as §1

[15] = compound: CC1=C(C=C(C=C1)NC(=O)C2=CC(=CC=C2)N(C)C)NC(=O)C3=CC=C(C=C3)O
In short: as §1

[16] = compound: CC1=CC=C(C=C1)SC2=C3C=C(SC3=CN=C2)C(=O)N
In short: as §1

Measured: log2 fold change

UNC45A (UniProt Q9H3U1)
inactive: erlotinib 0.016 | [1] 0.014 | [2] -0.039 | [3] -0.006 | [4] 0.001 | [5] -0.024 | [6] -0.037 | [7] -0.015 | [8] -0.002 | IRAK-1-4 Inhibitor I -0.001 | ibrutinib 0.002 | [9] -0.008 | ralimetinib 0.03 | [10] -0.012 | [11] -0.009 | [12] -0.007 | [13] 0.002 | [14] 0.004 | [15] 0.002 | [16] -0.007

YEATS4 (UniProt O95619)
Sequence of UniProt O95619 (O95619 whole entry, looked up): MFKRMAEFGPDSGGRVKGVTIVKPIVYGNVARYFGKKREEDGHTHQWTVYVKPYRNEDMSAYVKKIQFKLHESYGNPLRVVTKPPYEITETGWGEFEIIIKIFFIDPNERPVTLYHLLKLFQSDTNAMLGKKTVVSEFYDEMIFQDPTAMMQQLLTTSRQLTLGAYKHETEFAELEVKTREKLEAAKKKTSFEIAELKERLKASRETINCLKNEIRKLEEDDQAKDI
inactive: erlotinib -0.017 | [1] -0.018 | [2] -0.018 | [3] 0.045 | [4] -0.079 | [5] -0.013 | [6] -0.027 | [7] 0.007 | [8] 0.034 | IRAK-1-4 Inhibitor I 0.002 | ibrutinib 0.02 | [9] 0.016 | ralimetinib 0.003 | [10] 0.009 | [11] 0.001 | [12] 0.01 | [13] -0.004 | [14] 0.041 | [15] -0.035 | [16] -0.039

VPS28 (UniProt Q9UK41)
Sequence of UniProt Q9UK41 (Q9UK41 whole entry, looked up): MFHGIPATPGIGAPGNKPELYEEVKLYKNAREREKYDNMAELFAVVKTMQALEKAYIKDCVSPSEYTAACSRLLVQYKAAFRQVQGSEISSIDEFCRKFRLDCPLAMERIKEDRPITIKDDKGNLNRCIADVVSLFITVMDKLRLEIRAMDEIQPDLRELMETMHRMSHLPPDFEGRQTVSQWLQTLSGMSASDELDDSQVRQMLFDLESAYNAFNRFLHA
inactive: erlotinib 0.707 | [1] -0.039 | [2] 0.004 | [3] -0.005 | [4] 0.041 | [5] 0.028 | [6] -0.036 | [7] -0.006 | [8] -0.018 | IRAK-1-4 Inhibitor I -0.036 | ibrutinib 0.109 | [9] -0.02 | ralimetinib 0.009 | [10] 0.046 | [11] -0.004 | [12] -0.005 | [13] 0.019 | [14] -0.092 | [15] 0.028 | [16] 0.019

UXT isoform 2 (UniProt Q9UBK9)
Sequence of UniProt Q9UBK9 (Q9UBK9 whole entry, looked up): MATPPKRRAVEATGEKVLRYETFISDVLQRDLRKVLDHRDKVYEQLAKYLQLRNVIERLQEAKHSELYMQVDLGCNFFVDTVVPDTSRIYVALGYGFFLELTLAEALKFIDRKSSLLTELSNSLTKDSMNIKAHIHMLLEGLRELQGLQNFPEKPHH
inactive: erlotinib 0.012 | [1] -0.036 | [2] 0.033 | [3] 0.021 | [4] -0.054 | [5] 0.035 | [6] 0.012 | [7] -0.033 | [8] 0.186 | IRAK-1-4 Inhibitor I 0.007 | ibrutinib -0.078 | [9] -0.018 | ralimetinib -0.063 | [10] -0.075 | [11] 0.006 | [12] -0.035 | [13] -0.091 | [14] 0 | [15] -0.015 | [16] -0.032

UTP18 (UniProt Q9Y5J1)
inactive: erlotinib 0.055 | [1] 0.072 | [2] 0.051 | [3] -0.056 | [4] 0.129 | [5] 0.038 | [6] -0.068 | [7] -0.122 | [8] 0.107 | IRAK-1-4 Inhibitor I -0.031 | ibrutinib 0.125 | [9] -0.031 | ralimetinib 0.002 | [10] -0.017 | [11] 0.033 | [12] 0.057 | [13] -0.085 | [14] -0.017 | [15] 0.028 | [16] 0.023

YTHDC2 (UniProt Q9H6S0)
Sequence of UniProt Q9H6S0 (Q9H6S0 whole entry, looked up): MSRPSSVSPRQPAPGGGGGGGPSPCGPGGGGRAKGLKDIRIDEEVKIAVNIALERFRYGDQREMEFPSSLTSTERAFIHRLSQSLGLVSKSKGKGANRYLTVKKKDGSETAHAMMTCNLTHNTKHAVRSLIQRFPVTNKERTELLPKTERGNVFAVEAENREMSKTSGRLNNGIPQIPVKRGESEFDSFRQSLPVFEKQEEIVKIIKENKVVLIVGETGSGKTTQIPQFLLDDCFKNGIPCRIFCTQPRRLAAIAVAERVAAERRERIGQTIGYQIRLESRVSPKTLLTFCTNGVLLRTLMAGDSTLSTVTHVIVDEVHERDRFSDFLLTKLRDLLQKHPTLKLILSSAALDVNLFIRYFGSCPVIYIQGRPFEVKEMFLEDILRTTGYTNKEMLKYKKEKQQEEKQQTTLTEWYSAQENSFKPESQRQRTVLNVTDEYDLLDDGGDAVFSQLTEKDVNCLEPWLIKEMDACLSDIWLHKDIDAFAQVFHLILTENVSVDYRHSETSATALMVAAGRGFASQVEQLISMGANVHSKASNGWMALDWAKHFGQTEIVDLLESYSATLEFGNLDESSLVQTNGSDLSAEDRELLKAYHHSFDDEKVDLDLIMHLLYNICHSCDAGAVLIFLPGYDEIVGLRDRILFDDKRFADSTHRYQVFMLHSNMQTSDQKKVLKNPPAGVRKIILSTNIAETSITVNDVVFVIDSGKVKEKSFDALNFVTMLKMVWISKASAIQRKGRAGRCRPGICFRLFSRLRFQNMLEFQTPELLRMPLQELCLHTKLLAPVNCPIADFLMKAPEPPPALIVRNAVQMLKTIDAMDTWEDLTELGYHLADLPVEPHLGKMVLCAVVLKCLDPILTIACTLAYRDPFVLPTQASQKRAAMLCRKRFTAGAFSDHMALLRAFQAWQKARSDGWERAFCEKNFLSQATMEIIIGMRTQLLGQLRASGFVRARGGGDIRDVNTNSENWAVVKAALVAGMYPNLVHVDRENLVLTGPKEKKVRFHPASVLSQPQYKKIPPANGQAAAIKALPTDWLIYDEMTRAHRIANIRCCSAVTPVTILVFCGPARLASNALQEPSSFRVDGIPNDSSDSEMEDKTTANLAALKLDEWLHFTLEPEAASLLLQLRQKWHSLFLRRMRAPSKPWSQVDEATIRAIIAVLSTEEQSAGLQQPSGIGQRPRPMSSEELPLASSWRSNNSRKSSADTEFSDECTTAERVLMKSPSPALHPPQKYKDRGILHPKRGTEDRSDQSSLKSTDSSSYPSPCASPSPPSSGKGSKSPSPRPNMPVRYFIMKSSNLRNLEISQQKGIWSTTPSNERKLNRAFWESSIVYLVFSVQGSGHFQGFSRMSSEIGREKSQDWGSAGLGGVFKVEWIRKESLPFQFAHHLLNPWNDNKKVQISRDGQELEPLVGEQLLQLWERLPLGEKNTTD
inactive: erlotinib -0.008 | [1] 0.065 | [2] 0.012 | [3] 0.027 | [4] 0.02 | [5] -0.001 | [6] 0.074 | [7] -0.019 | [8] 0.029 | IRAK-1-4 Inhibitor I 0.002 | ibrutinib 0.003 | [9] 0.009 | ralimetinib 0.061 | [10] 0.021 | [11] 0.013 | [12] 0.003 | [13] -0.023 | [14] -0.003 | [15] 0.019 | [16] -0.018

VAV3 isoform 4 (UniProt Q9UKW4)
inactive: erlotinib 0.035 | [1] 1.07 | [2] -0.029 | [3] -0.144 | [4] 0.117 | [5] 0.012 | [6] -0.133 | [7] 0.148 | [8] -0.08 | IRAK-1-4 Inhibitor I -0.017 | ibrutinib 0.068 | [9] -0.109 | ralimetinib -0.049 | [10] -0.013 | [11] -0.028 | [12] -0.013 | [13] 0.085 | [14] -0.03 | [15] -0.026 | [16] 0.058

WDR7 (UniProt Q9Y4E6)
inactive: erlotinib 0.05 | [1] -0.076 | [2] -0.016 | [3] -0.059 | [4] -0.001 | [5] -0.005 | [6] -0.038 | [7] 0.018 | [8] 0.042 | IRAK-1-4 Inhibitor I 0.01 | ibrutinib 0.067 | [9] 0.04 | ralimetinib 0.063 | [10] -0.075 | [11] -0.03 | [12] -0.005 | [13] -0.013 | [14] 0.037 | [15] -0.06 | [16] -0.013

VARS (UniProt P26640)
inactive: erlotinib 0.031 | [1] 0.035 | [2] -0.031 | [3] 0.007 | [4] 0.03 | [5] 0.019 | [6] -0.035 | [7] 0.021 | [8] -0.002 | IRAK-1-4 Inhibitor I 0.011 | ibrutinib 0.015 | [9] -0.003 | ralimetinib 0.042 | [10] 0.018 | [11] 0.032 | [12] 0.006 | [13] -0.047 | [14] 0.001 | [15] 0.041 | [16] 0.035

WDR3 (UniProt Q9UNX4)
Sequence of UniProt Q9UNX4 (Q9UNX4 whole entry, looked up): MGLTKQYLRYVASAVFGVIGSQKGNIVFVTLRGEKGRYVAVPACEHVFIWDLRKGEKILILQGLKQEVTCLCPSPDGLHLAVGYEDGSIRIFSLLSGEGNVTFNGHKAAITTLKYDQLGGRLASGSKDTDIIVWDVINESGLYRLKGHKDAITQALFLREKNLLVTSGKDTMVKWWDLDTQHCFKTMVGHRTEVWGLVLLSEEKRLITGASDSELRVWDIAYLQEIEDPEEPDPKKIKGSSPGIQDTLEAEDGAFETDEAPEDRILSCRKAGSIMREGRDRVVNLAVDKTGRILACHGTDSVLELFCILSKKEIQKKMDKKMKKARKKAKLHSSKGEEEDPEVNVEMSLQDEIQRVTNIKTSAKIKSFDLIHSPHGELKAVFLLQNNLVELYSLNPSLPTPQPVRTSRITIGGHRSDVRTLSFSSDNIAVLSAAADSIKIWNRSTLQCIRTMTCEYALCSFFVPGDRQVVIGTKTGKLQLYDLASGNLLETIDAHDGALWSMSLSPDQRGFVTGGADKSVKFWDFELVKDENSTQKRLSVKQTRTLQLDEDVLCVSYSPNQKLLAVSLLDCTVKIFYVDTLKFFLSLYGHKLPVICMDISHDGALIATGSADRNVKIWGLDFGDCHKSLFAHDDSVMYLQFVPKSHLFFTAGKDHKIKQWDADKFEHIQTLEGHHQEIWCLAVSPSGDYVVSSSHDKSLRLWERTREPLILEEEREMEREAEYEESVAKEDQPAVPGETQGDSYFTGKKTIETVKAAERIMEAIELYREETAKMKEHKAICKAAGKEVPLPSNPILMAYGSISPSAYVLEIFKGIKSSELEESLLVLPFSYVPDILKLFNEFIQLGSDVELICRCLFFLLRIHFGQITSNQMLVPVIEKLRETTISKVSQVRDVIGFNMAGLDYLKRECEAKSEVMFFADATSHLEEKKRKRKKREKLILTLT
inactive: erlotinib -0.036 | [1] -0.013 | [2] -0.044 | [3] -0.012 | [4] 0.027 | [5] -0.015 | [6] 0.026 | [7] 0.007 | [8] -0.04 | IRAK-1-4 Inhibitor I -0.02 | ibrutinib 0 | [9] 0.014 | ralimetinib 0.021 | [10] 0.025 | [11] -0.033 | [12] 0.015 | [13] -0.032 | [14] -0.021 | [15] -0.001 | [16] 0.03

UPF3B (UniProt Q9BZI7)
inactive: erlotinib -0.026 | [1] -0.109 | [2] 0.042 | [3] 0.02 | [4] -0.005 | [5] 0.017 | [6] -0.014 | [7] -0.018 | [8] -0.008 | IRAK-1-4 Inhibitor I 0.008 | ibrutinib -0.011 | [9] 0.024 | ralimetinib 0.007 | [10] -0.006 | [11] -0.021 | [12] 0.018 | [13] -0.04 | [14] 0.008 | [15] -0.001 | [16] -0.003

USP10 isoform 2 (UniProt Q14694)
inactive: erlotinib 0.022 | [1] -0.032 | [2] 0.01 | [3] 0.007 | [4] -0.017 | [5] 0.023 | [6] -0.028 | [7] -0.033 | [8] -0.034 | IRAK-1-4 Inhibitor I -0.005 | ibrutinib -0.038 | [9] 0.001 | ralimetinib -0.019 | [10] -0.014 | [11] -0.006 | [12] -0.025 | [13] 0.018 | [14] 0.003 | [15] 0.018 | [16] 0.008

YME1L1 (UniProt Q96TA2)
Sequence of UniProt Q96TA2 (Q96TA2 whole entry, looked up): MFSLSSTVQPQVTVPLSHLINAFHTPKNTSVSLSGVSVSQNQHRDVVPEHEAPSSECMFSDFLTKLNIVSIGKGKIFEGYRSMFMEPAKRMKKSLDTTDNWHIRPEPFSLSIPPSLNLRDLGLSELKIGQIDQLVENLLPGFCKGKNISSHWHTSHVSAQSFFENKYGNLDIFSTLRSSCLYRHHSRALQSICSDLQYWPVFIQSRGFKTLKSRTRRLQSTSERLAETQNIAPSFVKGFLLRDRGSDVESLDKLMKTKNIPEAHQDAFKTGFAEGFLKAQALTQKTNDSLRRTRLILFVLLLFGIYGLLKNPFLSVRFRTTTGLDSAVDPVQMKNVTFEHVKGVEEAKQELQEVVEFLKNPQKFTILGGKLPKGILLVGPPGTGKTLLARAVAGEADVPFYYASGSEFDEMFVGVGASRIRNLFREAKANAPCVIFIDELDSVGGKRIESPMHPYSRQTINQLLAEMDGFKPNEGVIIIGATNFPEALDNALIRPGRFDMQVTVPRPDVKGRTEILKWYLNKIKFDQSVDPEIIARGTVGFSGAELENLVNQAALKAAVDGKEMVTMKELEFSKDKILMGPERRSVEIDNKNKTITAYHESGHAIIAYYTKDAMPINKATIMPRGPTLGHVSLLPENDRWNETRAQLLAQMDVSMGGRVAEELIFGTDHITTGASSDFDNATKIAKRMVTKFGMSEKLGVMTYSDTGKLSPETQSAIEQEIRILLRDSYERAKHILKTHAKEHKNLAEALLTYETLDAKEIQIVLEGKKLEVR
inactive: erlotinib 0.018 | [1] -0.136 | [2] -0.029 | [3] 0.026 | [4] 0.053 | [5] 0 | [6] 0.011 | [7] -0.006 | [8] 0.041 | IRAK-1-4 Inhibitor I 0.033 | ibrutinib -0.04 | [9] -0.008 | ralimetinib -0.006 | [10] -0.043 | [11] 0 | [12] -0.04 | [13] 0.003 | [14] 0.005 | [15] 0.054 | [16] -0.087

WDR36 (UniProt Q8NI36)
Sequence of UniProt Q8NI36 (Q8NI36 whole entry, looked up): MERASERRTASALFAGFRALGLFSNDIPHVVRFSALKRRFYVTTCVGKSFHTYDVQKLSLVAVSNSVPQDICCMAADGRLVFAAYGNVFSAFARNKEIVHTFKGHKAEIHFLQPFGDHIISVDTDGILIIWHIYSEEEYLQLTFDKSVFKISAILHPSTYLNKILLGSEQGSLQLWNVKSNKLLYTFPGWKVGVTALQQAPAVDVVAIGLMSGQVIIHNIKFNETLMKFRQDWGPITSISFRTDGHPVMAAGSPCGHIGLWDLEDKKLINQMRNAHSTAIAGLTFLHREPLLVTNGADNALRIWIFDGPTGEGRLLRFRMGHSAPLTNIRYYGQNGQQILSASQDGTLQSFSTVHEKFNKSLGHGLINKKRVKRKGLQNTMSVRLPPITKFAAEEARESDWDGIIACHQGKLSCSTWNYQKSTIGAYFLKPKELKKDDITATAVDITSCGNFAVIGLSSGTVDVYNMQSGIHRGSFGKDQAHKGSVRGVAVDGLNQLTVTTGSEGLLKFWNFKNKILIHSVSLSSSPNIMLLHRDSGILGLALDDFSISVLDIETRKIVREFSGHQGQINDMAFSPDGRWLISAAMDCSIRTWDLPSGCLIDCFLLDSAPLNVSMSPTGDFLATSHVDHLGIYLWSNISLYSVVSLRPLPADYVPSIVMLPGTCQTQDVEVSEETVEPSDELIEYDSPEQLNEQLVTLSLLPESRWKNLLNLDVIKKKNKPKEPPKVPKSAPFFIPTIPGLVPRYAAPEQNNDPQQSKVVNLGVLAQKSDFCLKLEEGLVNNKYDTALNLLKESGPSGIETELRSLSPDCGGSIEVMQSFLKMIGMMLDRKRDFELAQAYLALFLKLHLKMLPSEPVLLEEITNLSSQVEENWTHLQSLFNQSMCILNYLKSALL
inactive: erlotinib 0 | [1] 0.02 | [2] -0.031 | [3] 0.027 | [4] -0.025 | [5] 0.017 | [6] 0.008 | [7] 0.014 | [8] 0.004 | IRAK-1-4 Inhibitor I -0.049 | ibrutinib -0.02 | [9] -0.01 | ralimetinib 0.019 | [10] -0.004 | [11] 0.03 | [12] 0.048 | [13] 0 | [14] 0.019 | [15] 0.013 | [16] 0.033

WRB (UniProt O00258)
Sequence of UniProt O00258 (O00258 whole entry, looked up): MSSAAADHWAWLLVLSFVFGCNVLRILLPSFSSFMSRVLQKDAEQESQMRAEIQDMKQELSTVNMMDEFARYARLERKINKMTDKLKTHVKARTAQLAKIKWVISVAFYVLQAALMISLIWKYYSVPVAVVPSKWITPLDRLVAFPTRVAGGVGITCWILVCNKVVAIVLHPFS
inactive: erlotinib -0.043 | [1] 0.208 | [2] 0.027 | [3] 0.002 | [4] -0.009 | [5] -0.002 | [6] 0.049 | [7] 0.051 | [8] -0.064 | IRAK-1-4 Inhibitor I 0.101 | ibrutinib 0.045 | [9] -0.043 | ralimetinib -0.095 | [10] -0.255 | [11] -0.024 | [12] -0.025 | [13] -0.141 | [14] 0.063 | [15] -0.004 | [16] -0.024

WDR41 (UniProt Q9HAD4)
inactive: erlotinib -0.071 | [1] -0.044 | [2] -0.021 | [3] 0.015 | [4] -0.027 | [5] -0.113 | [6] 0.031 | [7] -0.091 | [8] 0.049 | IRAK-1-4 Inhibitor I 0.029 | ibrutinib -0.163 | [9] -0.004 | ralimetinib 0.017 | [10] 0.088 | [11] -0.015 | [12] 0.03 | [13] -0.054 | [14] 0.164 | [15] -0.049 | [16] 0.015
